Compound activity (PubChem BioAssay)
S1P2 agonist: S1P2 receptor agonists, primary screen, cell-based. 0.46% of 97,000 active. Sphingosine 1-phosphate receptor 2 (Homo sapiens), O95136. activation, % at 4.5 µM. S1P2-expressing cell line, agonist reporter read-out; in the data active means activation above about 16%;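 further: 0% = vehicle low control and 100% = maximal reference agonist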
Target sequence (O95136 whole entry, looked up): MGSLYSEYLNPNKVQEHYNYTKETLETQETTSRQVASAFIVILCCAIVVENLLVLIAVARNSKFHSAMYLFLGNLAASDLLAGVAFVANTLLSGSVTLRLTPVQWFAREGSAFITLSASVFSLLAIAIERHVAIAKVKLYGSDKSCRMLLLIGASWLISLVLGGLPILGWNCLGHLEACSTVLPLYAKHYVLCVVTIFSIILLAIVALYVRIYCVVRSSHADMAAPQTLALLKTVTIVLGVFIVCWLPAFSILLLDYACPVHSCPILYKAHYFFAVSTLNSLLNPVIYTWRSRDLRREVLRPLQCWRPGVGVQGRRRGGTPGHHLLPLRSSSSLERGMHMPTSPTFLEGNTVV
S1P2 antag: human S1P2 receptor antagonists, primary screen, cell-based; Sphingosine 1-phosphate receptor 2 (Homo sapiens), O95136; cell-based S1P2 antagonist assay, inhibition at 5 uM; inhibition, % at 5 µM; 0.21% of 97,000 active; AID 736, 2007; in the data active means inhibition above about 45%;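 further: CRE beta-lactamase reporter cells expressing human S1P2 stimulated with S1P; 0% = agonist at EC80 alone and 100% = agonist plus reference antagonist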
GALR2 antag: GALR2 antagonists in receptor-expressing cells, primary screen | Galanin receptor type 2 (Homo sapiens), O43603 | antagonist mode | inhibition, % at 4 µM | 0.39% of 140,000 active | AID 828, 2007; in the data active means inhibition above about 27%;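 further: cells stimulated with galanin 1-16 at roughly its EC80; 0% = agonist challenge control and 100% = basal control without agonist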
Target sequence (O43603 whole entry, looked up): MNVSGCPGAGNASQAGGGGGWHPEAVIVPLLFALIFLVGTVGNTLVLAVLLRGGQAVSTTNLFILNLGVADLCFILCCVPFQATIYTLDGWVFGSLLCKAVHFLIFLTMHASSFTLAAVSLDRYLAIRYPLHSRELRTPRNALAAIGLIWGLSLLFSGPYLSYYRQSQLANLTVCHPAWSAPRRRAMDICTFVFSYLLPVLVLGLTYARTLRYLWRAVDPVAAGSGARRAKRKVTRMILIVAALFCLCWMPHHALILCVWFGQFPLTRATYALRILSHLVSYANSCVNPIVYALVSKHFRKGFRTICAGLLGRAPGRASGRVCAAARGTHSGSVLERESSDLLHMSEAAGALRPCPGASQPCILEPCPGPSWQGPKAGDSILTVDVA
GALR2 agonist: GALR2 receptor agonists, primary screen, cell-based | Galanin receptor type 2 (Homo sapiens), O43603 | GALR2-expressing cells, agonist activation read-out | activation, % (test concentration not listed) | 0.48% of 140,000 active; in the data active means activation above about 5%, passing the limit was not always enough;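 further: 0% = vehicle buffer wells and 100% = reference agonist at full effect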
GALR2 ag confirm: GALR2 agonists, retest of hits, confirmation, cell-based | shares compounds with GALR2 agonist | AID 864, 2007 | 10% of 460 active | activation, % at 5.6 µM | GALR2-expressing cells, agonist activation; in the data active means activation above about 8.4%;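 further: 0% = buffer-only vehicle wells and 100% = full reference agonist response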
BLA activ ctr: activators of NFAT-driven beta-lactamase reporter, confirmation, counter-screen for GALR2 agonist project, CHO NFAT-bla cells, FRET readout; shares compounds with GALR2 agonist; beta-lactamase FRET activation; activation, % at 5.6 µM; 10% of 460 active; AID 865, 2007;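 active means activation above the screen-wide mean activation plus 3 SD, cut at about 8% in these data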;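 further: 0% = DMSO with PBS wells and 100% = thapsigargin positive control wells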
* marks the source's active call; other numbers are inactive results; . = no result shown. Hits are enriched below; roughly 1.2% of the tested compounds scored in any of these assays.

SMILES | S1P2 agonist | S1P2 antag | GALR2 antag | GALR2 agonist | GALR2 ag confirm | BLA activ ctr
Cc1nc(NCc2ccco2)c2c(C)c(C)sc2n1 | 0.3 | 2.4 | 6.0 | -2.5 | . | .
Clc1ccc(Nc2nc3ccccc3n3nnnc23)cc1 | 1.3 | -9.3 | -7.0 | -1.1 | . | .
Cc1cccc(C2=NN(c3ccc(Br)cc3)[C@@H](C(=O)N3CCOC3=O)[C@@H]2c2ccc(F)cc2)c1 | . | . | 7.2 | 9.8* | 5.0 | 8.0
COc1cc2nc(/C=C/c3cc(OC)c(OC)c(OC)c3)sc2cc1SC | . | . | -4.2 | 14.1* | 5.8 | 9.0*
Fc1c(F)c(C(F)(F)F)c(F)c(F)c1N/N=C\c1cccs1 | -0.4 | 5.2 | 1.1 | 31.4* | 6.7 | 5.8
CC1CCN(c2ccc(C(=O)NCc3ccco3)cc2[N+](=O)[O-])CC1 | . | . | 11.9 | -1.1 | . | .
C=C1C(=O)[C@@]23[C@H](O)C[C@@H]4C(C)(C)CC[C@H](O)[C@]4(C)[C@@H]2C[C@H](O)[C@@H]1[C@H]3O | . | . | -6.0 | -2.0 | . | .
COc1ccc(C2NC(=S)N3C(c4ccc(OC)cc4)NC(=S)N23)cc1 (stereo unspecified) | -5.4 | -7.7 | 1.7 | -2.1 | . | .
Cc1cc(C)cc(NC(=O)CN2CCCN(S(=O)(=O)c3ccc(Br)s3)CC2)c1 | -2.5 | -9.9 | -6.6 | -1.1 | . | .
Cc1ccc(-c2nnc3c4ccccc4c(C)nn23)cc1S(=O)(=O)N1CCN(C)CC1 | -1.7 | 2.4 | 10.0 | 1.1 | . | .
Clc1ccc(-c2nnc3sc(-c4ccc(Br)o4)nn23)c(Cl)c1 | -4.6 | -17.5 | -6.8 | 1.2 | . | .
Cc1nc(SCC(=O)N(C)Cc2ccco2)c2c(C)c(C)sc2n1 | 2.9 | -23.2 | -0.9 | 11.1 | -0.4 | 0.2
CC(C)N1C(=O)S/C(=C/c2ccc3c(c2)n(C)c(=O)n3C)C1=O | 0.1 | -4.9 | 3.1 | 96.9* | -0.2 | 0.8
CCCCn1c(SCC(=O)c2cc(OC)ccc2OC)nc2cc(S(N)(=O)=O)ccc21 | . | . | 5.7 | 68.3* | 0.8 | -0.1
O=C(Nc1ccc2c(c1)OCO2)OCc1ccccc1 | -6.1 | 6.0 | -1.2 | 11.6* | -0.6 | -1.0
CN1CCN(C(=O)/C(=C\c2cccs2)NC(=O)c2ccco2)CC1 | . | . | 5.6 | -1.1 | . | .
COC(=O)c1sccc1NC(=O)CN(C)NS(=O)(=O)c1ccc(F)cc1 | -3.0 | -53.5 | 11.3 | 9.8 | -0.6 | -0.5
CCOCCCn1c(SCC(=O)/C(C#N)=C(\C)N)nc2ccccc2c1=O | . | . | -1.7 | -0.5 | . | .
CC1CN(CC(=O)c2c(N)n(Cc3ccccc3)c(=O)n(C)c2=O)CC(C)O1 (stereo unspecified) | -6.7 | 0.6 | -3.4 | 44.1* | -0.4 | -2.1
CN(CC(=O)Nc1ccc(Cl)cc1)c1ccc(S(=O)(=O)N2CCCCC2)cc1[N+](=O)[O-] | . | . | 4.6 | -0.8 | . | .
CCN(CC)S(=O)(=O)c1ccc(-c2nnc(SCC(C)=O)o2)cc1 | -5.5 | -13.8 | -8.0 | 10.1 | -0.5 | -1.0
Cc1ccc(NC(=S)N2CCC(c3nc4ccccc4s3)CC2)cc1 | -6.9 | 13.2 | -7.4 | -0.5 | . | .
Cc1ccc(-c2cc(-c3ccc(C)o3)nc(N)c2C#N)cc1 | 7.7 | -12.1 | -0.5 | 7.2 | . | .
Cc1cc(C(=O)O)c(=O)[nH]c1C | -6.2 | -13.4 | -5.0 | -0.2 | . | .
COc1ccc(-c2nnn(CC(=O)NCCc3c[nH]c4ccccc34)n2)cc1OC | -5.0 | 17.9 | 7.1 | -3.6 | . | .
SMILES | S1P2 agonist | S1P2 antag | GALR2 antag | GALR2 agonist | GALR2 ag confirm | BLA activ ctr
COc1ccc(-c2cc(-c3ccccc3)c(C#N)c(S(C)=O)n2)cc1 (stereo unspecified) | 10.0 | 6.7 | 8.8 | 26.9* | 6.7 | 16.6*
Fc1ccc(CSc2ncnc3c2oc2ccccc23)cc1 | . | . | -7.1 | -0.7 | . | .
Cc1cc(C)c(-c2c(O)c3cnn(-c4ccccc4)c3[nH]c2=O)c(C)c1 | . | . | 9.2 | 34.2* | -1.0 | -4.1
Cc1c(C(=O)NC(C(C)C)C(C)C)cccc1[N+](=O)[O-] | . | . | -2.0 | 0.4 | . | .
COCCN1C=C(C(=O)OC)C(c2ccccc2C(F)(F)F)C(C(=O)OC)=C1 | 11.1 | -14.8 | -2.2 | 17.6* | 1.6 | 6.3
O=C(COC(=O)c1cc(-c2cccc3ccccc23)nc2ccccc12)NC1CCS(=O)(=O)C1 (stereo unspecified) | . | . | 7.4 | 0.2 | . | .
CC1(C)Cc2c(C#N)c(N3CCCC3)nc(-c3ccco3)c2CO1 | 8.8 | -35.6 | -9.1 | 10.6 | 2.1 | 4.0
CCOc1cccc(-c2nn(-c3ccccc3)cc2/C=C(/C#N)C(=O)NCCCn2ccnc2)c1 | . | . | 8.0 | 45.6* | 35.3* | 81.6*
Cn1c(=O)c(C(=O)CN2CCOCC2)c(N)n(Cc2ccccc2)c1=O | -2.3 | 10.0 | 0.5 | -1.8 | . | .
O=C1OCCN1C(=O)[C@H]1[C@H](c2ccc(Cl)cc2)C(c2cccc(Cl)c2)=NN1c1ccccc1 | . | . | -0.8 | 23.1* | 10.3* | 18.8*
O=C(CCSCCc1ccccn1)Nc1ccc(Cl)cn1 | -4.2 | 2.4 | -6.4 | 10.9 | -0.6 | -0.4
CCCCn1c(=NC(=O)c2ccc3c(c2)OCO3)c(C#N)cc2c(=O)n3cccc(C)c3nc21 | -5.2 | -7.5 | -9.7 | -2.0 | . | .
COc1ccc(C2CC(c3cccs3)=NN2c2ccc(C=O)cc2)cc1 (stereo unspecified) | . | . | 6.4 | 28.6* | 14.7* | 31.6*
COc1ccc(-c2nnc3n2N=C(c2cccc(Br)c2)CS3)cc1OC | . | . | 9.5 | 9.7* | 1.0 | -0.2
COC(=O)c1cc2c(=O)n3ccccc3nc2n(Cc2cccnc2)c1=N | 2.2 | 11.7 | 0.0 | 1.2 | . | .
Cc1cccc2c1-c1sc(C(=O)Nc3nccs3)cc1CO2 | 23.6* | -12.1 | 5.0 | 89.1* | 11.1* | 24.4*
CC(C)(C)C1(C)OC(=O)C(=Cc2ccc(OCC(=O)Nc3ccccc3)cc2)C(=O)O1 (stereo unspecified) | . | . | 0.0 | -1.3 | . | .
c1coc(CN(Cc2ccco2)c2ncnc3c2oc2ccccc23)c1 | -2.3 | -24.0 | 7.7 | 8.9 | 0.3 | -2.3
Cc1ccc(-n2c(COc3c(C)cccc3C)nnc2SCC(=O)Nc2nccs2)cc1 | -3.9 | -1.4 | -12.3 | 64.5* | 0.5 | 0.8
N#Cc1c(NC(=O)c2ccccc2Cl)n(Cc2ccccc2)c2nc3ccccc3nc12 | . | . | 10.4 | 8.2* | 3.6 | 6.9
O=C(O)c1c[nH]ccc1=O | -6.8 | 23.5 | 4.9 | 11.7* | -0.9 | -2.9
NC(=O)C1CC(=O)N(c2ccc(OCC(=O)Nc3cccc(C(F)(F)F)c3)cc2)C1 (stereo unspecified) | -1.8 | -26.4 | -9.3 | 8.3 | -0.9 | -0.8
